Where “and” joins values, the source holds several entries; their conditions need not be identical. Equal entries are not always repeated. In all, about 5,500 compounds went through this assay and about 2,000 (36%) were called active. Roughly 18% stayed inconclusive and do not appear here. Rule as the data show it: active = normalized growth mostly below about 0.91 (no sharp cut-off); inconclusive = no clear call, values can overlap the other calls; inactive = mostly above about 0.92. The list shows a part of the results.
Assay: chemical genetic growth profiling, strain panel (AID 1159580);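 also: tested at 20 µM; growth read once vehicle control cultures reached saturation at 30 °C; 1 = growth at the plate median or of vehicle wells; lower values mean less growth of the strain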
Details: S. cerevisiae deletion strains, growth OD

Measured: normalized growth

CC[C@@]1(O)C[C@H](O[C@H]2C[C@H](N(C)C)[C@H](O)[C@H](C)O2)c2c(cc3c(c2O)C(=O)c2c(O)ccc(O)c2C3=O)[C@H]1C(=O)OC
active: locus YAL021C, strain ccr4, stronger effect = lower value 0.83 | locus YAL026C, strain drs2, stronger effect = lower value 0.813 | locus YAL030W, strain snc1, stronger effect = lower value 0.919 | locus YBL061C, strain skt5, stronger effect = lower value 0.875 | locus YBR021W, strain FUR4, stronger effect = lower value 0.143 | locus YBR023C, strain chs3, stronger effect = lower value 1.52 [resistant] | locus YBR229C, strain ROT2, stronger effect = lower value 0.152 | locus YBR231C, strain swc5, stronger effect = lower value 0.794 | locus YBR279W, strain paf1, stronger effect = lower value 0.901 | locus YCL011C, strain gbp2, stronger effect = lower value 0.0988 | locus YCL016C, strain dcc1, stronger effect = lower value 0.893 | locus YCL029C, strain bik1, stronger effect = lower value 0.205 | locus YDL035C, strain GPR1, stronger effect = lower value 0.0755 | locus YDL074C, strain BRE1, stronger effect = lower value 0.141 | locus YDL101C, strain DUN1, stronger effect = lower value 0.0945 | locus YDL134C, strain PPH21, stronger effect = lower value 0.0874 | locus YDL192W, strain arf1, stronger effect = lower value 0.106 | locus YDR069C, strain doa4, stronger effect = lower value 0.68 | locus YDR101C, strain arx1, stronger effect = lower value 0.18 | locus YDR137W, strain rgp1, stronger effect = lower value 0.703 | locus YDR150W, strain NUM1, stronger effect = lower value 0.112 | locus YDR162C, strain NBP2, stronger effect = lower value 0.0578 | locus YDR297W, strain sur2, stronger effect = lower value 0.873 | locus YDR318W, strain mcm21, stronger effect = lower value 0.125 | locus YDR334W, strain swr1, stronger effect = lower value 0.816 | locus YDR335W, strain msn5, stronger effect = lower value 0.854 | locus YDR388W, stronger effect = lower value 0.0868 | locus YDR502C, strain sam2, stronger effect = lower value 0.125 | locus YEL037C, strain rad23, stronger effect = lower value 0.874 | locus YEL061C, strain CIN8 (second series), stronger effect = lower value 0.879 | locus YEL061C, strain CIN8, stronger effect = lower value 0.071 | locus YER015W, strain faa2, stronger effect = lower value 0.821 | locus YER110C, stronger effect = lower value 0.559 | locus YER111C, strain swi4, stronger effect = lower value 0.767 | locus YER155C, strain BEM2 (second series), stronger effect = lower value 0.848 | locus YER155C, strain BEM2, stronger effect = lower value 0.144 | locus YER167W, strain BCK2, stronger effect = lower value 0.0725 | locus YFR010W, strain ubp6, stronger effect = lower value 0.813 | locus YGL086W, strain mad1, stronger effect = lower value 0.281 | locus YGL173C, strain kem1, stronger effect = lower value 0.716 | locus YGL248W, strain PDE1, stronger effect = lower value 0.0787 | locus YGL253W, strain hxk2, stronger effect = lower value 0.86 | locus YGR078C, strain PAC10, stronger effect = lower value 0.0806 | locus YGR135W, strain pre9, stronger effect = lower value 0.0948 | locus YGR252W, strain gcn5, stronger effect = lower value 0.225 | locus YHR027C, strain rpn1, stronger effect = lower value 0.812 | locus YHR079C, strain IRE1 (second series), stronger effect = lower value 0.477 | locus YHR094C, strain hxt1, stronger effect = lower value 0.402 | locus YHR129C, strain ARP1, stronger effect = lower value 0.0918 | locus YHR142W, strain chs7, stronger effect = lower value 0.745 | locus YHR200W, strain rpn10, stronger effect = lower value 0.0997 | locus YIL066C, strain RNR3, stronger effect = lower value 0.073 | locus YIL073C, strain SPO22, stronger effect = lower value 0.134 | locus YIR030C, strain dcg1, stronger effect = lower value 0.179 | locus YJL092W, strain hpr5, stronger effect = lower value 0.905 | locus YJL095W, strain BCK1 (second series), stronger effect = lower value 0.877 | locus YJL134W, strain LCB3, stronger effect = lower value 0.167 | locus YJL164C, strain tpk1, stronger effect = lower value 0.832 | locus YJL166W, strain qcr8, stronger effect = lower value 0.875 | locus YJL168C, strain set2, stronger effect = lower value 0.272 | locus YJL187C, strain SWE1 (second series), stronger effect = lower value 0.0876 | locus YJR043C, strain POL32, stronger effect = lower value 0.113
inactive: locus YBR009C, strain hhf1, stronger effect = lower value 0.924 | locus YBR171W, strain sec66, stronger effect = lower value 1.03 | locus YCL069W, strain vba3, stronger effect = lower value 0.948 | locus YCR088W, strain abp1, stronger effect = lower value 0.954 | locus YDL005C, strain med2, stronger effect = lower value 1.03 | locus YDL040C, strain nat1, stronger effect = lower value 0.962 | locus YDL185W, strain tfp1, stronger effect = lower value 0.956 | locus YDR001C, strain nth1, stronger effect = lower value 0.932 | locus YDR159W, strain sac3, stronger effect = lower value 0.906 | locus YDR195W, strain ref2 1.05 | locus YDR392W, strain spt3, stronger effect = lower value 0.823 | locus YEL003W, strain gim4, stronger effect = lower value 0.942 | locus YER016W, strain bim1, stronger effect = lower value 0.954 | locus YGL078C, strain dbp3, stronger effect = lower value 0.973 | locus YGL167C, strain pmr1, stronger effect = lower value 0.955 | locus YGL227W, strain vid30, stronger effect = lower value 1.02 | locus YGL240W, strain doc1, stronger effect = lower value 0.966 | locus YHR013C, strain ard1, stronger effect = lower value 0.935 | locus YHR079C, strain IRE1, stronger effect = lower value 0.987 | locus YIL125W, strain kgd1, stronger effect = lower value 0.959 | locus YJL115W, strain asf1, stronger effect = lower value 0.947 | locus YJL129C, strain trk1, stronger effect = lower value 1.05 | locus YJL154C, strain vps35, stronger effect = lower value 0.929
0.113 (active) and 0.995 (inactive): locus YHR030C, strain SLT2, stronger effect = lower value
0.121 (active) and 0.997 (inactive): locus YJL095W, strain BCK1, stronger effect = lower value
